CASP6 VEID inh: human caspase-6 inhibitors, primary screen, biochemical, VEID-R110 fluorescence, single point, set 2. P55212. purified caspase-6, Z-VEID-R110 cleavage fluorescence. inhibition, % at 12.5 µM. 0.53% of 350,000 active. AID 686996, 2013;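 active means mean inhibition across replicates at least about 35%, with every replicate also reaching that limit, limit read from the data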;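 further: 0% = median of neutral control wells and 100% = no fluorescence left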
Target sequence (P55212 24-179 limits assumed): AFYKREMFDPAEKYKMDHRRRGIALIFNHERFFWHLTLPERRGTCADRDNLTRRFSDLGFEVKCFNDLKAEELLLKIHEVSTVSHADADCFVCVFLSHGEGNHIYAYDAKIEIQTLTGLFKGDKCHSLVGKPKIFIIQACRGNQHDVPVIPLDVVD
Target sequence (P55212 194-293 limits assumed): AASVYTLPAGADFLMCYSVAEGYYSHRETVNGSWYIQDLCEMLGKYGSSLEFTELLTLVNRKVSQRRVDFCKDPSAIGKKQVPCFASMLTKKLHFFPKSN
CDK5 p35 inh: inhibitors of human CDK5/p35 kinase, primary screen, biochemical, single concentration; Recombinant CDK5/p35, ADP-Glo luminescence, 60 min; inhibition, % at 10 µM; 0.01% of 330,000 active; AID 488839, 2010;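 active means highest replicate inhibition of at least 50% and at least 75% of replicates reaching 50%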;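 further: plate controls were DMSO neutral control for no effect and GW8510 at 10 µM for full effect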
NSD2 HMT inh: NSD2 histone methyltransferase inhibitors, primary screen, biochemical, AlphaScreen, single concentration, set 2. Histone-lysine N-methyltransferase NSD2 (Homo sapiens), O96028. NSD2 peptide methylation, 120 min. inhibition, % at 12.5 µM. 0.54% of 310,000 active. AID 743445, 2014; in the data active means inhibition above about 50%
ALR inh: inhibitors of human ALR sulfhydryl oxidase, primary screen, biochemical, H2O2 detection, HRP-luminol luminescence, single point. 3.8% of 290,000 active. inhibition, % (test concentration not listed). AID 485317, 2010. purified ALR, DTT oxidation. FAD-linked sulfhydryl oxidase ALR (Homo sapiens), P55789;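 active means mean replicate inhibition above about 79%, with every replicate also reaching it, limit read from the data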
Target sequence (P55789 whole entry, looked up): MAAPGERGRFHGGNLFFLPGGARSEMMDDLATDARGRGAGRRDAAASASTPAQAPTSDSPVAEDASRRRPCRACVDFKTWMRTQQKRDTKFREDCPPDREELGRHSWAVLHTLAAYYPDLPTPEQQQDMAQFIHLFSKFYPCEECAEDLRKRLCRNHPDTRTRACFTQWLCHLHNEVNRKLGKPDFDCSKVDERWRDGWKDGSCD
SUMO Mot1 rescue: yeast Mot1-301 growth rescue at high temperature, primary screen, SUMOylation pathway inhibitor project, S. cerevisiae, ATP luminescence, 38.5C; S. cerevisiae Mot1-301 growth rescue; percent above DMSO median, 100 means doubled; 1% of 320,000 active; growth rescue, % at 18.8 µM; AID 2716, 2010;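 active means every valid replicate shows activation above 250% relative to neutral control wells; inactive means the rest, any valid replicate at or below 250%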;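 further: OY570 slx delta 5 strain wells were the positive control but not used for scaling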
Glyco luc inh: increase of ERlucT glycosylation luciferase signal, primary screen, N-linked glycosylation inhibitor project, D54 ERlucT cells, luminescence, set 2 | D54 ERlucT glycosylation luciferase reporter, 24 h; percent of 100 nM tunicamycin response | reporter increase, % at 12.5 µM | 0.23% of 360,000 active | AID 588692, 2011;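 active means mean luciferase reporter signal, scaled so untreated is 0 and the glycosylation-blocking control 100, at or above a set limit in every replicate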;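 further: luciferase carries N-glycosylation sites so blocking glycosylation raises the light; 0% = median of neutral control wells and 100% = median of 100 nM tunicamycin wells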
Starred values were filed as active, the others as inactive; x = not tested or not shown. Sampled rows, rich in hits. Any-hit rate of the full collection: about 3.9%.

SMILES	CASP6 VEID inh	CDK5 p35 inh	NSD2 HMT inh	ALR inh	SUMO Mot1 rescue	Glyco luc inh
COc1cccc(NC(=O)c2cc([N+](=O)[O-])ccc2NC(=O)CNCC2CCCO2)c1 (configuration not stated)	1	1	x	100*	7	0
CC(C)NC(=O)Nc1cccc2c1O[C@@H](CN(C)Cc1ccc(C(=O)O)cc1)[C@@H](C)CN([C@@H](C)CO)C2=O	2	x	x	x	x	x
COc1ccc(-n2c(O)c(/C=N/NS(=O)(=O)c3cccc([N+](=O)[O-])c3)c3ccccc3c2=O)cc1OC	26	2	5	89*	-4	5
CC(=O)Oc1ccc(-c2cc3ccccc3oc2=O)cc1	-1	0	-3	-3	-2	1
O=C(NN1C(=O)/C(=C/c2ccc(O)cc2)SC1=S)c1ccccc1O	13	-1	8	99*	7	0
Oc1ccc(/C=N/Nc2cc(N3CCCC3)nc(N3CCCC3)n2)cc1	x	-1	7	14	0	-8
Brc1cccc(CNc2nc3ccccc3n2CCN2CCCCC2)c1	-1	-1	5	x	-22	-3
Cc1ccccc1CN(c1ccc(C(=O)NCc2cccnc2)cc1)S(C)(=O)=O	-4	-3	-2	96*	9	0
Cc1ccccc1CSc1nnc(-c2ccccn2)n1C	1	x	-1	-2	3	6
O=C(Cn1c2ccc(F)cc2c2nc3n(c(=O)c21)CCS3)Nc1ccccc1F	x	x	2	-8	-1	x
C[C@H]1CN([C@@H](C)CO)C(=O)c2cc(NC(=O)Nc3ccc4c(c3)OCO4)ccc2O[C@H]1CN(C)C(=O)NC1CCCCC1	2	x	x	x	x	x
Cc1cccc(C(=O)OCC(=O)NCc2ccco2)c1	3	0	0	-4	22	2
Nn1c(Cc2cccc3ccccc23)nnc1SCc1ccccc1	-2	1	6	-4	7	-2
O=C(O)CCc1ccc(-c2ccc(F)cc2)n1CC1CCCO1 (configuration not stated)	x	1	2	24	8	2
CCOc1ccc(Nc2c3ccccc3nc3ccccc23)cc1	0	1	x	x	7	64*
CO[C@@H]1CN(C)C(=O)c2cc(NC(=O)c3ccccc3F)ccc2OC[C@@H](C)N(C)C[C@@H]1C	12	x	x	x	x	x
O=C(c1cccc(F)c1)N1C[C@H]2[C@@H](c3ccccc31)[C@@H](CO)N2C(=O)c1ccccn1	6	x	x	x	x	x
O=C(N/N=C/c1ccc([N+](=O)[O-])o1)c1ccccc1NS(=O)(=O)c1cccs1	40*	-5	x	-23	-31	2
C=CCNC(=S)/C(=C(\[O-])c1ccc(Cl)cc1)[n+]1ccccc1	-1	-1	-1	98*	-4	1
Cc1nc2sc(C(c3ccco3)N3CCN(c4ccccc4F)CC3)c(O)n2n1 (configuration not stated)	x	-1	3	2	-11	-1
CCCOc1ccc(C(=O)NNC(=S)NC(=O)c2cccs2)cc1	-1	0	x	97*	-4	0
CC(C)NC(=O)Nc1ccc2c(c1)C(=O)N([C@@H](C)CO)C[C@@H](C)[C@@H](CN(C)C(=O)Nc1ccccc1)O2	-1	x	x	x	x	x
O=C(CN1C(=O)/C(=C/c2ccco2)SC1=S)NC1CCS(=O)(=O)C1 (configuration not stated)	49*	-5	37	-2	-8	-1
Cc1ccc(NC(=O)N/C=C/c2ccco2)cc1C	x	-1	7	87*	10	0
Cc1noc(C)c1S(=O)(=O)Nc1ccc2c(c1)C(=O)N([C@@H](C)CO)C[C@H](C)[C@@H](CN(C)Cc1ccc(Cl)c(Cl)c1)OCCCC[C@H](C)O2	4	x	x	x	x	x
SMILES	CASP6 VEID inh	CDK5 p35 inh	NSD2 HMT inh	ALR inh	SUMO Mot1 rescue	Glyco luc inh
O=C(NC1CCCCCCC1)c1ccccc1O	x	-2	-4	x	-2	-4
COc1ccc(Cl)cc1NC(=O)c1ccc2c(SCC(=O)O)c3c(nc2c1)CCCC3	37*	-1	x	11	-18	3
CCN1CCCc2cc(CN(CCN3CCOCC3)C(=S)Nc3cc(F)cc(F)c3)ccc21	-8	1	11	94*	215	-2
CS(=O)(=O)N1CCCCN2[C@H](C1)[C@H](c1ccc(C#Cc3ccccn3)cc1)[C@@H]2CO	0	x	x	x	x	x
Nc1nc(SCC(=O)Nc2ccc([N+](=O)[O-])cc2)n[nH]1	0	1	1	97*	2	-1
CNC[C@@H]1Oc2ccc(NS(C)(=O)=O)cc2CC(=O)N([C@H](C)CO)C[C@H]1C	-1	x	x	x	x	x
O=C(C[C@@H]1C[C@H]2c3cc(NS(=O)(=O)c4ccccc4)ccc3O[C@H]2[C@H](CO)O1)N1CCCCC1	0	x	x	x	x	x
C[C@@H]1CCCCO[C@@H](CN(C)Cc2ccc3c(c2)OCO3)[C@@H](C)CN([C@H](C)CO)C(=O)c2cc(NS(=O)(=O)c3ccc(F)cc3)ccc2O1	1	x	x	x	x	x
C[C@@H]1CN([C@H](C)CO)C(=O)c2cc(NC(=O)CCC(F)(F)F)ccc2O[C@H]1CN(C)C(=O)Nc1ccc2c(c1)OCO2	4	x	x	x	x	x
CCc1c(C)c2cc(Cl)c(O)c(CN3CCCCC3)c2oc1=O	x	1	-3	98*	2	-1
Cc1cccc(NC2=CC(=O)OC(C)C2)c1 (configuration not stated)	x	1	-6	-4	13	-1
Cc1c(Cc2ccccc2)c(=O)oc2cc(OCC(=O)N3CCC(C(=O)O)CC3)ccc12	-3	-1	x	93*	4	1
Cc1n[nH]c(C)c1Sc1ccccc1N	-1	-2	-2	96*	-12	0
COc1ccc(C#Cc2cnc3c(c2)C(=O)N([C@H](C)CO)C[C@@H](C)[C@@H](CN(C)C(C)=O)O3)cc1	2	x	x	x	x	x
O=C(c1ccccc1)c1coc2ccc(O)c(Cl)c12	0	0	3	99*	20	-4
CC1CCc2nc3ccc(S(=O)(=O)N4CCC(C(=O)NCc5ccccc5Cl)CC4)cc3c(C(=O)O)c2C1 (configuration not stated)	45*	-1	1	10	10	2
Cc1ccc2c(c1)cc(CN(C(=O)N1CCOCC1)C1CCCC1)c1nnnn12	3	-1	6	-1	246	40*
C[C@H](CO)N1C[C@H](C)[C@H](CN(C)C)Oc2ccc(NS(=O)(=O)c3cn(C)cn3)cc2C1=O	-1	x	x	x	x	x
Cc1ccc(S(=O)(=O)Nc2ccc(Nc3ccccc3)cc2)cc1	-1	-2	3	99*	43	0
COc1ccc2c3c([nH]c2c1)[C@H](CO)N(C(=O)C1CCCC1)CC31CN(C(=O)c2ccncc2)C1	0	x	x	x	x	x
O=C(O)c1cc(O)ccc1NC(=O)C(c1ccccc1)c1ccccc1	1	0	-1	95*	-14	2
